Our source for the growth values is PubChem BioAssay (NCI).

Common to all, as to experiment: NCI-60 one-dose screen, 48 h (100 = growth as untreated, 0 = no growth, -100 = all killed)
For assay [1], the system named is EKVX NSCLC. To be noted: 10 µM unless noted.
For assay [2], the system named is SN12C renal. The settings on record: 10 µM unless noted.
The test system of assay [3] is UO-31 renal. To be noted: 10 µM unless noted.
In assay [4] the test system is TK-10 renal. The settings on record: 10 µM unless noted.
For assay [5], the system named is ACHN renal. To be noted: 10 µM unless noted.
The test system of assay [6] is CAKI-1 renal. The settings on record: 10 µM.
Assay [7] concerns A498 renal. The settings on record: 10 µM unless noted.
Assay [8] concerns CCRF-CEM leukemia. To be noted: 10 µM unless noted.
The test system of assay [9] is RPMI-8226 leukemia. The settings on record: 10 µM unless noted.
In assay [10] the test system is OVCAR-8 ovarian. To be noted: 10 µM unless noted.
In assay [11] the test system is OVCAR-5 ovarian. The settings on record: 10 µM unless noted.
Assay [12] deals with OVCAR-4 ovarian. The settings on record: 10 µM unless noted.
In assay [13] the test system is SK-OV-3 ovarian. The settings on record: 10 µM unless noted.
Assay [14] concerns IGROV1 ovarian. The settings on record: 10 µM unless noted.
Assay [15] concerns HS 578T breast. The settings on record: 10 µM unless noted.
The subject of assay [16] is NCI/ADR-RES ovarian. To be noted: 10 µM unless noted.
In assay [17] the test system is SR leukemia. To be noted: 10 µM unless noted.
Assay [18] relates to MOLT-4 leukemia. The settings on record: 10 µM unless noted.

Compounds without any hit were thinned out: in the full panel of roughly 83,000, 20% have a hit.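 In brief: 96-well plates, 48 h treatment, single concentration, percent growth endpoint.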 A number with no mark means an inactive call. Calls of active or inactive are those of the source. Rule for the calls: active = growth percent below 10; inactive = the rest.

In the case of `CS(=O)(=O)c1nccc(-c2c(-c3ccc(F)c(OCc4ccc(F)cc4)c3)nc3sccn23)n1`, the growth is 28.4% in assay [1]; 86.2% in assay [2]; 80.1% in [3]; 105% in assay [4]; 91.3% in [5]; 81.5% in assay [6]. For the same molecule, the growth in assay [7] was 76.6%; in assay [8], 79.4%; in assay [9] it was 38.8%; in assay [10], 92.1%; in assay [11], 97%; in assay [12], 99.1%. Also, the growth in assay [13] was 110%; in assay [14] it was 82.1%; in assay [15], 85.4%; in assay [16], 98%.

Regarding `Cc1ccc(/C=C/c2nn3c(-c4ccco4)nnc3s2)cc1`, the growth is 108% in assay [1]; 107% in assay [2]; 85.6% in assay [3]; 87.9% in assay [4]; 99.9% in assay [5]; 86.8% in [6]. Further, the growth in assay [7] was 89%; in assay [8] it was 98.9%; in assay [17], 77.3%; in [9] it was 95.4%; in assay [10], 100%; in [11] it was 100%. In addition, the growth was 102% in [12]; 115% in assay [13]; 107% in assay [14]; 116% in assay [15]; 104% in [16].

For the molecule `CCOC(=O)CC(=O)CSC1=NC2C(NN1)N(C)C(=O)N2C` (stereo unspecified), the growth is 56.2% in assay [1]; 91.6% in [2]; 57.2% in assay [3]; 104% in assay [4]; 82.6% in [5]; 88.5% in [6]. For the same molecule, the growth in assay [7] was 118%; in assay [8], 38.8%; in [9], 56%; in [10] it was 66.8%; in assay [11], 88.6%; in [12], 88.9%. The growth in assay [13] was 114%; in assay [14], 91.2%; in assay [15], 94.4%; in assay [16], 80.1%.

In the case of `C=CCn1c(SCC(=O)Nc2ccc(OC)cc2)nnc1-c1ccc(Cl)cc1`, the growth in assay [1] is 92.5%; in assay [2], 92.7%; in assay [3], 73.5%; in assay [4], 97.9%; in assay [5], 92.8%; in assay [6], 84.6%. Besides, the growth in [7] is 98.2%; in assay [8] it was 117%; in assay [18], 84.2%; in assay [17] it was 74.3%; in assay [9], 105%; in assay [10] it was 98%. Besides, the growth in assay [11] is 93.9%; in assay [12], 99.7%; in assay [13], 101%; in assay [16] it was 83.6%.

With `c1cncc(-c2cn3nc(-c4c[nH]c5ccccc45)sc3n2)c1`, the growth was 72.5% in assay [1]; 61.5% in assay [2]; 44.6% in assay [3]; 94.4% in [4]; 72.3% in [5]; 51.7% in assay [6]. Moreover, the growth was 47.9% in assay [7]; 54.1% in [8]; 63.1% in assay [9]; 52.2% in assay [10]; 43.4% in [11]; 83.3% in assay [12]. Besides, the growth was 86.2% in assay [13], 59.8% in assay [14], 57.8% in [15] and 18.3% in assay [16].

Take `Cn1cc(-c2nn3c(=O)cc(-c4ccccc4)nc3s2)c2cc(F)ccc21`: the growth in [1] is 64.3%; in [2] it was 69.6%; in assay [3], 57.1%; in assay [4], 85.6%; in assay [5], 37.7%; in assay [6], 31.6%. Also, the growth is 62.5% in assay [7]; 52.8% in assay [8]; 69.2% in assay [9]; 36.6% in assay [10]; 75.1% in assay [11]; 47.5% in assay [12]. In addition, the growth was 68.4% in assay [13], 65.2% in assay [14], 60.9% in assay [15] and 42.2% in [16].

In the case of `Cn1cc(-c2nn3cc(-c4cccnc4)nc3s2)c2cc(F)ccc21`, the growth in assay [1] was 80.9%; in assay [2], 85.2%; in assay [3], 70.5%; in [4], 129%; in assay [5], 83.8%; in [6], 78.1%. Besides, the growth in assay [7] is 103%; in assay [8], 89.2%; in [9], 93.9%; in [10], 81.8%; in [11] it was 91.5%; in [12], 104%. Also, the growth is 77.4% in [13], 74.5% in assay [14], 84.6% in assay [15] and 75.7% in [16].

With `C/C(=C(/c1ccc(O)cc1)c1ccc(OCCN2CCCCCC2)cc1)c1ccccc1`, the growth in assay [1] is 59%; in [2] it was 57.2%; in assay [3] it was 29.4%; in [4] it was 92.6%; in [5], 58.7%; in assay [6], 39.2%. Also, the growth in [7] is 74.6%; in assay [8], 60%; in [17], -24% (active); in assay [9], 2.14% (active); in assay [10] it was 69.2%; in [11] it was 63.3%. The growth in assay [12] was 68.4%; in [13], 76.1%; in [14] it was 61.9%; in [15], 44.3%; in [16], 65.6%.

Turning to `COc1cc2c3c(n(CCCNC4CCCC4)c(=O)c2cc1OC)-c1cc2c(cc1C3=O)OCO2`, the growth was -67.4% (active) in assay [1]; -60.9% (active) in assay [2]; 76.2% in assay [3]; -97% (active) in assay [4]; -95.5% (active) in [5]; 11.7% in [6]. For the same molecule, the growth in [7] is 80.3%; in [8] it was -13.8% (active); in assay [9] it was -40.1% (active); in [10] it was -70.2% (active); in assay [11] it was -81.3% (active); in assay [12], 71.9%. Further, the growth is 80.7% in assay [13], -48.7% (active) in [14], 93.3% in [15] and 51.9% in [16].
